Data: publication PMC4336329 (PLoS ONE, 2015)
Among all 310,000 compounds or so, about 14,000 (4.5%) showed an effect of 50% or more. The effect is printed as a negative number. The full list was thinned out, with strong results kept by preference.

Molecular target: human ether-à-go-go-related gene (hERG) potassium channel (human, UniProt Q12809)
Assay: primary screen, population patch clamp on CHO cells stably expressing hERG; higher = less effect of the substance
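Further: peak tail current of the secondary pulse compared with the same well before compound.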

Sequence of human ether-à-go-go-related gene (hERG) potassium channel (Q12809 whole entry, looked up): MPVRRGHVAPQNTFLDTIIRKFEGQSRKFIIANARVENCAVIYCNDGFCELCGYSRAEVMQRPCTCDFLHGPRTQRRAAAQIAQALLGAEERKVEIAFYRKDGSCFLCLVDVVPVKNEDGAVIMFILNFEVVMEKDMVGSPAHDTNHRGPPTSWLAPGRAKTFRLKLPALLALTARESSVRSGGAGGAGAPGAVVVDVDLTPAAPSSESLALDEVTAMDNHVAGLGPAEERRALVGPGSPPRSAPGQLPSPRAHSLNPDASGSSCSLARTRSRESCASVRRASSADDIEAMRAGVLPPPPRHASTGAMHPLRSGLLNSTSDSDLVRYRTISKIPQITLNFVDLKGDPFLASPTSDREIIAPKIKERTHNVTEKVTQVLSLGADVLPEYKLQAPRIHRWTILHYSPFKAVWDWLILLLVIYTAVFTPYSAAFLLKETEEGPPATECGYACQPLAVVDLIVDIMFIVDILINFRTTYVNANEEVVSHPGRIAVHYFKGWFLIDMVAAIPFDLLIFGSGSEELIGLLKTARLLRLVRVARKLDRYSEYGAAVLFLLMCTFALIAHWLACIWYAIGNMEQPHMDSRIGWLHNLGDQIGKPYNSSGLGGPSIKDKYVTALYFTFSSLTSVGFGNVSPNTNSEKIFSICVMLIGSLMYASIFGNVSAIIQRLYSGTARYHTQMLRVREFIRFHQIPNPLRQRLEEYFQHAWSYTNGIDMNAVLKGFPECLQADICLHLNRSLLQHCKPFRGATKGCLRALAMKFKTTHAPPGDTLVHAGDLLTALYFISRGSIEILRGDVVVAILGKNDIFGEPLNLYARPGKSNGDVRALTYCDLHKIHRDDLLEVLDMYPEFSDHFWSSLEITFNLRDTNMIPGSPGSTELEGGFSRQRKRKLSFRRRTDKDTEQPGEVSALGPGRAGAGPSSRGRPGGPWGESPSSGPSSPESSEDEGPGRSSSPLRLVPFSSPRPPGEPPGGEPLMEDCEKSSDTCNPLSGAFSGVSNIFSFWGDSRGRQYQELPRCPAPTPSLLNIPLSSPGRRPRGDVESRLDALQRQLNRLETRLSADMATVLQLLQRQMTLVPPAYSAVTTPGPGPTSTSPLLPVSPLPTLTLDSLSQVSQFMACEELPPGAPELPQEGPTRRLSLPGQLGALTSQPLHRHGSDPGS

| SMILES | hERG current change (%, negative = inhibition) at 10uM |
| --- | --- |
| Cc1ccc(OCCCn2ccnc2)c([N+](=O)[O-])c1 | -34.4% |
| CCOC(=O)C1=C(O)C(=O)N(c2ccccc2)C1c1cccc([N+](=O)[O-])c1 (stereo not drawn) | -26.7% |
| CCc1nn2c(=O)cc(COC(=O)c3ccc(SC)cc3OC)nc2s1 | -18.7% |
| COc1ccc(P(=O)(COc2ccc([N+](=O)[O-])cc2)c2ccc(OC)cc2)cc1 | -71% |
| COc1ccccc1NC(=S)N1CCc2cc(OC)c(OC)cc2C1 | -0.62% |
| Cc1cc(C)n(-c2nc(C)nc3c2cnn3-c2ccccc2)n1 | 13% |
| Cc1nc(C)n(CC(O)COc2ccc(C(=O)c3ccccc3)cc2)n1 (stereo not drawn) | -6.4% |
| CCOC(=O)c1nn(C23CC4CC(CC(C4)C2)C3)c2c1C(=O)N(c1ccc(C)cc1)C2=O | 20.3% |
| O=C(Nc1cccc(S(=O)(=O)Nc2ccccc2Cl)c1)c1ccc(Cl)nc1 | -8.9% |
| COc1ccc(CN(C(=O)c2ccco2)C2CCS(=O)(=O)C2)cc1 (stereo not drawn) | -1.27% |
| O=C(c1cccc(S(=O)(=O)N2CCN(c3ccccc3)CC2)c1)N1CCCCCCC1 | -33.4% |
| O=C1Nc2cc(C(=O)NCCCN3CCCC3)ccc2S/C1=C\c1ccccc1 | -51.4% |
| CN(Cc1cccc(Cl)c1)C(=O)C1CCN(C(=O)Nc2ccccc2)CC1 | -55.9% |
| O=C(/C=C/c1cn(CC(O)CN2CCOCC2)c2ccccc12)c1cccs1 (stereo not drawn) | -21.8% |
| CCCc1nc(SCc2ccccc2Cl)n[nH]1 | 10.7% |
| CCn1nnc(NC(=O)c2ccc(-c3ccc(Cl)cc3)o2)n1 | -53.5% |
| O=[N+]([O-])c1ccc(N2CCN(C(=S)Nc3cccc(F)c3)CC2)cc1 | -52% |
| NC(=O)N/N=C/C=C/c1ccc(F)cc1 | 8.5% |
| COc1ccc2oc(=O)c(C(=O)N3CCCc4ccccc43)cc2c1 | -63.1% |
| COc1ccc(CCNC2CC(=O)N(CCc3ccccc3)C2=O)cc1OC (stereo not drawn) | 0.286% |
| CC(NC(=O)c1ccco1)C12CC3CC(CC(C3)C1)C2 (stereo not drawn) | -50.1% |
| O=C(NCCCN1CCCC1)c1ccc(CS(=O)(=O)c2ccc(Br)cc2)o1 | -16.7% |
| O=C1C=C(NCc2ccccc2)C2(CCCCC2)O1 | 0.0967% |

| SMILES | hERG current change (%, negative = inhibition) at 10uM |
| --- | --- |
| COc1cccc(C=NCC(C)N=Cc2cccc(OC)c2O)c1O (stereo not drawn) | 3.33% |
| c1ccc(-c2nnc(-c3ccncc3)nc2-c2ccccc2)cc1 | -24.5% |
| COc1ccc(OCC(=O)N/N=C2\CCc3ccccc32)cc1 | -23.9% |
| O=C(CSc1nnc(SCc2ccccc2)s1)N/N=C/c1ccc(Cl)cc1Cl | -5.88% |
| CCNC(=S)Nc1ccc(Cl)cc1Cl | -14% |
| CCSc1nnc(NC(=O)CCNS(=O)(=O)c2cc(Br)cnc2N)s1 | 0.00778% |
| CN1CC(C(=O)c2ccc(F)cc2)C(c2ccc(F)cc2)C1 (stereo not drawn) | -30.2% |
| O=C1OC(c2ccccc2)=C/C1=C/N1CCOCC1 | 2.28% |
| O=C(Nc1ncccc1O)c1ccc2c(c1)OCO2 | 3.08% |
| Cc1ccc(S(=O)(=O)NNC(=O)C2COc3ccccc3O2)cc1 (stereo not drawn) | 5.24% |
| COc1cccc(CNc2nc3ccccc3n2CCN2CCCCC2)c1 | -59.3% |
| Cc1c(C(=O)Nc2ccc(-c3nnc4n3CCCCC4)cc2)oc2c1ccc1ccccc12 | -13.8% |
| Cc1cccc(NC(=O)CN2CCCCCC2)c1 | 7.69% |
| O=C(C1CCN(c2nnc(-n3cccc3)s2)CC1)N1CCCCC1 | -6.55% |
| Cc1cc(C(=O)Nc2ncn[nH]2)ccc1[N+](=O)[O-] | 26.3% |
| O=C(NC(=S)Nc1cccc(Cl)c1N1CCCCC1)c1cccs1 | 22.7% |
| CCOc1ccc(N2CC(C(=O)Nc3nnc(CC)s3)CC2=O)cc1 (stereo not drawn) | -53.6% |
| CCC(C)NCCC(=O)Nc1ccc(Cl)c(S(=O)(=O)Nc2ccc(Cl)cc2)c1 (stereo not drawn) | -53.6% |
| CCn1nnc(NC(=O)Cc2ccc(Cl)cc2)n1 | 3.52% |
| Cc1ccc(C)c(S(=O)(=O)N2CCN(C(=O)CCNC(=O)c3ccc(Br)cc3)CC2)c1 | -33.4% |
| COCCCNC(=O)c1ccc(Cn2c(=O)c3ccccc3n(CC(=O)NCc3ccco3)c2=O)cc1 | 6.71% |
| O=C(NCCS(=O)(=O)N1CCN(c2ccccc2)CC1)c1ccccc1F | 6.68% |
| Cc1cccc(CN2CCN(Cc3nc4c(s3)CCCC4)CC2CCO)n1 (stereo not drawn) | -28.6% |

| SMILES | hERG current change (%, negative = inhibition) at 10uM |
| --- | --- |
| CC12CCC(=O)N1C(C(=O)NCc1ccccc1Cl)CS2 (stereo not drawn) | -9.42% |
| CCN1CCN(c2c(Cl)cccc2NC(=O)c2ccc3c(c2)OCCO3)CC1 | -38.4% |
| C=CCn1c(COc2ccccc2)nc2ccccc21 | -7.62% |
| Cc1ccc2c(c1)c1nnc(SCC(=O)N3CCCc4ccccc43)nc1n2CC(=O)O | 20.2% |
| O=C(/C=C/Nc1ccc(F)c(Cl)c1)c1ccco1 | -0.57% |
| Cc1cc(C)cc(NC(=O)CCCn2nc(C)c3c(C)n(-c4ccccc4)nc3c2=O)c1 | -4.07% |
| Cc1ccc2c(c1)N(CC(=O)NCc1cccs1)C(=O)CO2 | 5.4% |
| O=C1c2ccccc2C(=O)N1c1ccc(S(=O)(=O)N2CCCCC2)cc1 | 15.4% |
| Cc1ccc(NCCC(=O)c2ccc(Br)cc2)cc1 | 0.444% |
| CC(C)(C)S(=O)(=O)c1nc2ccccc2s1 | 6.74% |
| COc1ccccc1CNC(=O)c1cnccn1 | 0.0654% |
| Cc1ccc(CCNC(=O)C2CCN(c3nn4c(=O)cc(C)nc4s3)CC2)cc1 | -33.4% |
| COC(=O)c1c(C)oc(C)c1S(=O)(=O)N1CCCCC1 | 9.1% |
| CCOC(=O)/C(C#N)=C\C=C1C=CN(C)C=C1 | 0.0919% |
| O=C(NC(Cc1ccccc1)C(=O)O)/C(=C/c1ccc([N+](=O)[O-])cc1)NC(=O)c1ccco1 (stereo not drawn) | 12.6% |
| COC(=O)C1CCN(Cc2cn(Cc3ccccc3)nc2-c2cc3ccccc3o2)CC1 | -75.9% |
| CCc1ccc2nc(N3CCN(C)CC3)c(C#N)cc2c1 | -54.3% |
| CCOc1ccc(S(=O)(=O)Nc2ccc(C(=O)N3CC(C)OC(C)C3)cc2)cc1 (stereo not drawn) | 0.557% |
| COc1ccccc1NC(=O)c1cc(N)cc(C(=O)Nc2ccccc2OC)c1 | -50.6% |
| CCCc1ccc(Oc2cc(N3CCOCC3)nc(-c3ccccc3)n2)cc1 | 21.5% |
| N=c1c(C(=O)NCCN2CCOCC2)cc2c(=O)n3ccccc3nc2n1CCc1ccccc1 | -72.5% |
| O=C(Nc1cccc(S(=O)(=O)N2CCCCC2)c1)c1ccc2c(=O)n3c(nc2c1)CCCCC3 | -64.5% |
| Cn1nc(-c2ccccc2F)c2cc(C(=O)Nc3ccc4c(c3)OCCO4)sc21 | 14.8% |

| SMILES | hERG current change (%, negative = inhibition) at 10uM |
| --- | --- |
| CCOC(=O)c1oc2ccccc2c1COC(=O)C(C)NC(=O)c1ccco1 (stereo not drawn) | -16.5% |
| COc1cccc(C(=O)C2CCCN(Cc3cccc(-n4cccn4)c3)C2)c1 (stereo not drawn) | -64.5% |
| COc1cccc(-c2nc(CS(=O)(=O)CC(=O)NC3CC3)c(C)o2)c1 | 16.1% |
| N=c1ccccn1CC(O)COc1ccccc1 (stereo not drawn) | -3.09% |
| CCCC(=O)n1nc(-c2cccnc2)nc1N | -27.1% |
| COc1ccc(-c2cc3c(=O)n(CC(=O)NCCCN4CCN(Cc5ccccc5)CC4)ncn3n2)cc1 | -54.8% |
| COc1ccc2c(=O)c3c(=O)n(Cc4ccco4)c(-c4ccco4)nc3oc2c1 | -62.4% |
| CCCCC(O)(CCN1CCOCC1)c1ccc(Cl)cc1.Cl (stereo not drawn) | -66.5% |
| C[C@@H](CN1C2=NC[C@H](Cc3ccc(O)cc3)N2C[C@H]1Cc1ccc(O)cc1)NC(=O)CCC1CCCCC1 | -10.3% |
| Cc1ccc(C)c(S(=O)(=O)Nc2ccc(C(N)=O)cc2)c1 | 14.9% |
| CC(=O)c1ccc(N2CCN(C(=O)Cn3cnc(S(=O)(=O)N4CCCCC4)c3)CC2)cc1 | 7.48% |
| O=C(O)Cc1ccc(NC(=O)C2CC=CCC2C(=O)O)cc1 (stereo not drawn) | 23.7% |
| Oc1cccc2nc3ccccc3nc12 | 2.6% |
| O=C(NCC1CCCO1)C1CCN(C(=O)c2ccc(Cl)cc2)CC1 (stereo not drawn) | -1.73% |
| NC(=O)c1nsc(C(=O)N(Cc2ccco2)C(C(=O)NCc2ccc(F)cc2)c2ccc(O)cc2)c1N (stereo not drawn) | -43.8% |
| O=C(NCC1CCN(Cc2ccccc2F)CC1)Nc1cc(F)ccc1F | -59.9% |
| O=C(Nc1cccnc1Cl)c1ccc(S(=O)(=O)N2CCCCCC2)cc1 | -8.39% |
| CCOC(=O)Nc1ccc(S(=O)(=O)Nc2cc(C)on2)cc1 | 6.84% |
| CS(=O)(=O)c1ccc2nnn(OCC(=O)Nc3ccc(Br)cc3Br)c2c1 | 7.34% |
| Cc1cc(NCCCn2ccnc2)n2nc(C)c(-c3ccc(Cl)cc3)c2n1 | -71.8% |
| CCOC(=O)c1ccc(NC(=O)Cc2coc3cc4c(cc23)CCC4)cc1 | 5.55% |
